EWS-Fli inh: EWS/Fli transcriptional activity inhibition; A673 NR0B1-luciferase reporter, viability-normalised; inhibition, % at 12.6 µM; AID 651661; 350,000 tested, 0.67% active;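 active = mean inhibition of at least 50% after viability correction, with every replicate also passing that limit; inconclusive = mean reaches 50% but only one of two replicates passes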;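 also: firefly luciferase signal divided by Alamar Blue viability fluorescence both relative to DMSO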
TROY signal inh: TROY signaling inhibition; Q293 LMP1-TROYcd NF-kB luciferase reporter, 4 h; inhibition, % at 10 µM; 360,000 tested, 0.98% active; AID 1347056;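 active = compounds whose plate-normalised and pattern-corrected inhibition of the luciferase reporter signal at the single screening dose is 50% or more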
LGR2 inh: inhibitors of bursicon-induced Drosophila LGR2 receptor cAMP signaling. 380,000 tested, 0.35% active. HEK293 LGR2, CRE-luciferase, bursicon-stimulated, 4 h. AID 720647. inhibition, % at 9.99 µM;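 active = drop in luminescence signal, shown as inhibition above about 50% in the replicate tests, limit read from the data, passing the limit was not always enough; inconclusive = probably only some replicates passing the limit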;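 also: agonist challenge used bursicon conditioned medium at about half maximal strength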
CF NFkB block: inhibitors of cystic fibrosis induced NF-kB | KKLEB NF-kB-GFP reporter, PAF-induced, GFP fluorescence overnight | inhibition, % at 5 µM | 360,000 tested, 0.86% active | AID 588850;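 active = at least 50% inhibition at 5 µM, scaled per plate between neutral and stimulator controls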;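 also: PAF is a Pseudomonas aeruginosa culture filtrate used as stimulus; plate controls were PAF-stimulated DMSO wells for no effect and unstimulated DMSO wells for full effect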
TWEAK Fn14 block: TWEAK-Fn14 signaling inhibition. TWEAK-stimulated Fn14 reporter cells, luciferase luminescence, 8 h. inhibition, % at 10 µM. 360,000 tested, 2% active. AID 1159606; in the data active = inhibition above about 50%
KKLEB cytotox: reduces viability of KKLEB cystic fibrosis airway cells. KKLEB CF airway cells viability, ATPlite luminescence, overnight; active compounds read low; cells stimulated with P. aeruginosa culture filtrate. activity change (cytotoxicity), % at 5 µM. 360,000 tested, 0.36% active. AID 602141;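 active = corrected activity change at or below -50% at 5 µM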
Starred values were filed as active, the others as inactive; ? = inconclusive; nt = no result given. Only some compounds are listed: those with a hit (about 2.6% of all), similar ones and a draw of the others.

SMILES	EWS-Fli inh	TROY signal inh	LGR2 inh	CF NFkB block	TWEAK Fn14 block	KKLEB cytotox
Cn1c(-c2ccccc2)n[nH]c1=S	4.4	-9.6	10.5	-9.7	85.1*	12.3
CC(C)(C)N=C1NC(=NC(C)(C)C)c2ccccc21	4.1	-22.7	13.5	-5.6	52.5*	-9.0
CCCNC(=O)N(C)C[C@@H]1Oc2cc(Br)ccc2S(=O)(=O)N([C@H](C)CO)C[C@H]1C	-5.5	nt	7.0	nt	nt	nt
Cc1cc([N+](=O)[O-])ccc1NC(=O)CSc1nnc(C)n1C	-2.5	-22.5	3.3	-8.3	58.0*	6.2
Cc1ccc(-c2nnc(CSc3nnc(COc4ccccc4)n3-c3ccccc3)o2)cc1	nt	-11.0	nt	4.5	-0.6	0.3
COCC(=O)N(Cc1cc2ccccc2[nH]c1=O)c1ccc(OC)cc1	nt	-2.4	10.3	9.3	6.8	3.9
COc1ccc(S(=O)(=O)N2CC[C@@H]3[C@@H](CO)Nc4ccc(-c5cccc(C#N)c5)cc4[C@@H]32)cc1	54.0*	nt	-11.0	nt	nt	nt
O=c1c(Cl)c(Cl)cnn1Cc1nnc(-c2ccc(Cl)cc2)o1	17.7	52.4*	103.9*	80.5*	86.3*	-81.7*
Nc1ccc(C(=O)NN2C(=O)[C@H](Cl)C2c2ccc(Cl)cc2)cc1 (stereo not given in full)	26.8	-23.3	-11.3	90.9*	64.6*	-78.9*
c1cnc2ccc(C(c3nnnn3C3CCCC3)N3CCN(c4nc5ccccc5s4)CC3)cc2c1 (stereo not given)	nt	-6.0	nt	9.0	-23.1	-7.3
C[C@@H]1CN([C@H](C)CO)C(=O)c2cc(NS(=O)(=O)c3ccc(Cl)cc3)ccc2O[C@@H](C)CCCCO[C@@H]1CN(C)CC1CCCCC1	61.4*	nt	-4.4	nt	nt	nt
CCCCCC[N+](C)(C)CCSSCC[N+](C)(C)CCCCCC	7.5	0.6	2.7	-15.8	1.2	-9.9
CCCCCc1c2c(cc(O)c1C(=O)O)OC(=O)c1c(cc(OC)cc1C(=O)CCCC)O2	nt	62.5*	nt	42.1	13.5	-4.1
COc1ccccc1CNC(=O)C[C@@H]1C[C@H]2c3cc(NC(=O)C4CCOCC4)ccc3O[C@H]2[C@H](CO)O1	2.2	nt	3.2	nt	nt	nt
COc1cccc(NC(=O)N2CC(=O)N3[C@H](CO)[C@H](c4ccc(C#CC5CCCCC5)cc4)[C@H]3C2)c1	34.5	nt	11.0	nt	nt	nt
O=C(/C=C/c1ccc2c(c1)OCCCO2)c1ccc2ccccc2c1O	nt	61.1*	-66.9	8.2	32.7	-5.9
C[C@@H]1CN([C@@H](C)CO)C(=O)c2ccccc2-c2ccccc2CO[C@H]1CN(C)C(=O)Nc1cccc(F)c1	-1.4	nt	11.1	nt	nt	nt
CC=Cc1ccc2n(c1=O)C[C@H]1[C@H](CO)[C@@H](C(=O)N[C@H](C)c3ccccc3)[C@@H]2N1Cc1cccnc1 (mixture of isomers)	-1.6	nt	-15.7	nt	nt	nt
Cc1cccc(-n2c(-c3csc(C)c3C)n[nH]c2=S)c1	-3.2	3.3	0.6	4.2	92.1*	4.4
CS(=O)(=O)c1ccc(C(=O)OCC(=O)NC(=O)C2CCCCC2)cc1[N+](=O)[O-]	19.0	50.8*	59.8*	74.4*	73.0*	-19.7
Nc1c(-c2ccccc2)cnn1-c1ccc(C(=O)O)cc1	nt	-28.9	-47.5	6.4	54.2*	3.0
C[C@H](CO)N1C[C@H](C)[C@@H](CN(C)C(=O)Cc2ccncc2)Oc2cc(C#CC3CC3)ccc2S1(=O)=O	5.9	nt	9.5	nt	nt	nt
CCCNC(=O)N1CC2(C1)[C@H](c1ccccc1)[C@H](CO)N2C(=O)CC1CC1	-0.3	nt	14.9	nt	nt	nt
COC(=O)c1ccc(COc2ccccc2/C=C(\C#N)C(=O)Nc2c(C)cc(C)cc2C)cc1	25.0	20.3	45.2	22.6	67.8*	-19.9
CCn1c(SCC(=O)N2CCN(c3ccccc3)CC2)nnc1-c1cc2cc(Cl)ccc2o1	nt	59.2*	nt	4.6	46.7	8.0
SMILES	EWS-Fli inh	TROY signal inh	LGR2 inh	CF NFkB block	TWEAK Fn14 block	KKLEB cytotox
Cc1ccc2nc(NC(=O)c3ccc(Cl)s3)sc2c1	-66.8	-47.0	-43.1	-3.3	13.8	-14.0
O=C1/C(=C/c2ccccn2)COc2ccccc21	6.6	-0.7	7.5	-37.4	9.3	16.2
Cc1ccccc1N(C(=O)c1snc(C(N)=O)c1N)C(C(=O)NCc1ccccc1)c1ccc(O)cc1 (stereo not given)	24.8	-4.8	15.3	15.2	12.3	2.8
CC(SCc1ccccc1)C(=O)Nc1ccccc1-c1ccccc1 (stereo not given)	74.7*	12.5	2.9	-2.3	-13.5	5.9
CCCc1ccc(Oc2cn[nH]c2-c2ccc(O)c(C)c2O)cc1	nt	44.4	nt	53.0*	45.8	2.7
COc1ccccc1-c1cc2nc(NCCc3ccc(S(N)(=O)=O)cc3)ccn2n1	-3.0	-10.0	-13.4	-13.9	-3.5	7.2
C#CCOc1c(Cl)cc(/C=C2/C(=O)ON=C2C)cc1OC	3.1	-5.3	1.2	-3.5	63.0*	6.6
CCC(=O)N1C[C@H](C)[C@H](OC)CN(C)C(=O)c2ccc(NC(=O)NC(C)C)cc2OC[C@@H]1C	4.5	nt	-3.7	nt	nt	nt
Oc1ccc(N=Nc2ccccc2)o1	-8.7	-24.2	-8.1	94.8*	45.0	-20.7
CCCC(=O)N(Cc1cc(=O)[nH]c2ccccc12)c1ccc(OC)cc1	9.0	-13.2	5.4	15.8	12.3	-0.9
CCOC(=O)c1sc2nc(C)nc(NCc3ccccc3OC)c2c1C	29.1	31.3	-11.9	9.1	54.4*	-1.1
Cc1noc(C)c1NC(=O)Nc1ccc2c(c1)CC(=O)N([C@@H](C)CO)C[C@H](C)[C@@H](CN(C)Cc1ccc3c(c1)OCO3)O2	-7.9	nt	-16.7	nt	nt	nt
O=C(CNc1cccc2ccccc12)N/N=C/c1ccc(C(=O)O)cc1	-1.4	37.8	-6.4	30.1	36.7	-10.1
C=CC1c2cc(OC)c(OC)cc2CC(C)N1Cc1ccc(OC)cc1 (stereo not given)	56.4*	nt	nt	nt	nt	nt
NS(=O)(=O)c1ccc2nc(NC(=O)Nc3ccccc3F)sc2c1	-102.6	7.9	-41.0	-9.1	50.6*	12.7
O=C(C[C@@H]1C=C[C@H](NC(=O)c2cccc(F)c2)[C@H](CO)O1)NCCN1CCCC1	-3.0	nt	-0.7	nt	nt	nt
COc1ccc(NC(=O)Nc2cccc3c2O[C@H](CN(C)Cc2ccc4c(c2)OCO4)[C@@H](C)CN([C@@H](C)CO)C3=O)cc1	nt	nt	-7.1	nt	nt	nt
COc1ccc(CCNC(=O)c2ccc3c(c2)OCCO3)cc1	-31.4	-45.0	nt	7.4	-15.3	5.1
COCc1cc(C)nc(SCC(=O)Nc2ccccc2C)c1C#N	nt	-6.2	nt	-2.9	13.6	3.7
COC(=O)C1=C(C)N(Cc2ccc(C(F)(F)F)cc2)C(=NCc2ccccc2)NC1c1cccc(F)c1 (stereo not given)	25.7	nt	58.1*	nt	nt	nt

Screens from PubChem BioAssay.
